The entries come from a sample that favours hits as a whole.
Cycloheximide cs: counter-screen hit for Shiga toxin inhibitors, cycloheximide; cell reporter, cycloheximide protein synthesis inhibition counterscreen; max response, %; actives 12% (n = 300,000); AID 2314; in the data active = max response mostly above about 13%, no sharp cut-off; inactive = mostly below about 14%; note: read at 38.3 µM for the half of the compounds with a filed dose; 0% is about no effect
TbPYK inhibitor: inhibitors of Trypanosoma brucei pyruvate kinase; Q57TT1; TbPYK enzyme, Kinase-Glo Plus ATP luminescence, 45 min; actives 0.12% (n = 410,000); AID 624173; Potency, µM (series often up to 76.8 µM), for inactives: at the top dose activity, negative = inhibition, usual class: inhibitors; note: potency is the fitted concentration of half-maximal effect; % is set by controls: 0 for no effect and ±100 for the full control effect; nearly all actives have a fitted effect of over 50% in size
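ADP (130 uM final) triggers the TbPYK reaction after compound addition; incubation is 45 min at room temperature. Kinase-Glo Plus is then added and luminescence imaged. Normalized data are fitted to concentration-effect curves.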
Giardia FBPA inh: blocks Giardia fructose-bisphosphate aldolase activity. A8B2U2. purified Giardia FBPA. Potency, µM (top dose mostly 59.6 µM), without a hit: at the top dose activity, negative = inhibition, usual class: inhibitors. actives 0.71% (n = 290,000); note: potency is the fitted concentration of half-maximal effect; % is set by controls: 0 for no effect and ±100 for the full control effect; nearly all actives have a fitted effect of over 55% in size
Target sequence (A8B2U2 whole entry, looked up): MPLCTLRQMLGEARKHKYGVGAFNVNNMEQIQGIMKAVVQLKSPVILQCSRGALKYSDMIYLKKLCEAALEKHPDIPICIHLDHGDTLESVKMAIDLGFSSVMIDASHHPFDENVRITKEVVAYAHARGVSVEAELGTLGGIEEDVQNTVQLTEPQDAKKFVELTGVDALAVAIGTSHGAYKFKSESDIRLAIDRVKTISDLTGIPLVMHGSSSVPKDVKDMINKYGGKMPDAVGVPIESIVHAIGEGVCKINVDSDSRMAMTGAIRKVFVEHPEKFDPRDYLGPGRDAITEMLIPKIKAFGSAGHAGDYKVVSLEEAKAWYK
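40 nM FBPA preincubated 10 min at RT with compound (up to 57.5 uM final), then substrate plus GAPDH/TPI/NAD/arsenate coupling and diaphorase/resazurin added. Fluorescence read after 20 min at RT, 525/598 nm.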
LmPK inhibitor: LmPK (Leishmania mexicana) enzyme inhibition. Q27686. purified LmPK, Kinase-Glo ATP luminescence, 1 h. Potency, µM (series often up to 57.5 µM), for inactives: top-dose activity change, negative = inhibition, usual class: inhibitors. actives 0.37% (n = 290,000). AID 1721; note: potency is the fitted concentration of half-maximal effect; % is set by controls: 0 for no effect and ±100 for the full control effect
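In 50 mM imidazole pH 7.2 with 7 mM MgCl2, LmPK (0.1 nM) turned over PEP (0.5 mM) and ADP (0.1 mM) for 1 h at room temperature. Luciferase read-out of ATP.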
Sm TGR block: blocks Schistosoma mansoni thioredoxin glutathione reductase. purified TGR, DTNB reduction, TNB absorbance 405 nm. Potency, µM (titrated, usually from 114 µM), for the others: at the highest dose activity change, negative = inhibition, most hits filed as inhibitors. actives 3% (n = 360,000). AID 485364; note: potency is the fitted concentration of half-maximal effect; % is set by controls: 0 for no effect and ±100 for the full control effect; nearly all actives have a fitted effect of over 60% in size
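First, TGR (20 nM dispensed) and NADPH were mixed with compound. Second, a 15 min room-temperature incubation followed. Third, further NADPH and then DTNB were added to start the reaction. Finally, TNB absorbance was monitored kinetically.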
Shiga toxin inh: blocks Shiga toxin action in Vero cells. actives 9.2% (n = 290,000). inhibition, % at 38.7 µM. AID 2315. Vero cells, Shiga toxin protein synthesis inhibition reporter; in the data active = inhibition mostly above about 28%, no sharp cut-off; inactive = mostly below about 43%; note: 0% is about no effect
The depositor's hits bear a star; ? = inconclusive; . = no result given; [ ] = remark or other dose. Unless noted, calls come from the whole dose curve; as a rule, active = well fitted curve in the direction sought with a large enough effect; inconclusive = small, poorly fitted or top-dose-only effect, or another doubt; inactive = no such curve, though single readings can be large; an effect the other way counts as inactive or inconclusive.

SMILES | Cycloheximide cs | TbPYK inhibitor | Giardia FBPA inh | LmPK inhibitor | Sm TGR block | Shiga toxin inh
CCOc1ccc(CNc2ccc3c(c2)ncn3C)cc1 | 35* | -5% | -28% | 1% | 6% | 38*
CN1CCCC2(CCN(C(=O)c3cc(C(F)(F)F)cc(C(F)(F)F)c3)CC2)C1 | . | 10% | 4% | . | . | .
Cn1cccc1C(=O)N1CCC2(CC1)CCN(C(c1ccccc1)c1ccccc1)CC2 | . | -6% | 4% | . | . | .
O=C(Nc1cccc(OC(=O)c2ccco2)c1)c1ccco1 | 15 | 4% | 0% | -1% | 3% | 42
O=C(COc1ccc(Br)cc1)NCc1cn2ccccc2n1 | -4 | 3% | 4% | 0% | -10% | -5
O=S(=O)(NCC(c1ccco1)N1CCN(c2ccc(F)cc2)CC1)c1ccccc1 (centres undefined) | . | 2% | . | . | 7% | .
CCOC(=O)c1ccc(N=Nc2c(C)c(C#N)c(O)[nH]c2=O)cc1 | 46* | -9% | -9% | -5% | 5% | 83*
Cc1cccc(OCC(=O)NC2CCCCCC2)c1C | 4 | 1% | . | -4% | 0% | -16
COc1ccc(C(=O)Nc2ccc(N3CCN(C)CC3)cc2)cc1OC | 30* | 4% | -4% | -3% | -16% | 48*
CC(C)(C)C1CCc2c(sc3nc(SCC(=O)O)nc(N)c23)C1 (centres undefined) | 16* | ? | 7% | 25µM* | 0% | 34
COc1ccc(NC(=O)c2cn(CC(C)C)c(=O)c3cc(OC)c(OC)cc23)cc1Cl | . | -10% | . | . | 1% | .
Cc1ccc(S(=O)(=O)Nc2cc(-c3nn(C)c(=O)c4ccccc34)ccc2N2CCOCC2)cc1 | -1 | -9% | -9% | -10% | 56µM* | -6
O=C(COc1ccc(S(=O)(=O)N2CCCCC2)cc1)N1CCN(Cc2ccccc2)CC1 | -3 | -9% | 0% | 3% | 28µM* | -8
CC(C)(C)C(=O)Cn1nnc(-c2ccc(C(F)(F)F)cc2)n1 | 7 | 0% | -1% | 8% | 6% | 2
CCOC(=O)c1c(C)oc2ccc(N(C(=O)Oc3ccccc3)S(=O)(=O)c3ccccc3)cc12 | . | 0% | . | . | 4% | .
COc1ccc(-c2cc(=Nc3ccc(C(=O)O)cc3)c3cc(C)ccc3o2)cc1 | 63* | -3% | -1% | 1%[11.5 µM] | 5% | 161*
Cc1ccc(NC(=O)CSc2ncccc2C(=O)Oc2cccc([N+](=O)[O-])c2)cc1Cl | 11 | -1% | -4% | -8% | 0% | 75*
O=C(NC1CCCC1)c1cc2cc(Br)ccc2o1 | 51* | 0% | -12% | 3% | -26% | 92*
CC(=O)c1ccc(NC(=O)[C@@H]2CCCN2C(=O)OC(C)(C)C)cc1 | 51* | 4% | -3% | 3% | 3% | 87*
Cc1ccccc1NC(=O)c1ccc([N+](=O)[O-])o1 | 30* | 0% | -9% | 1% | -36% | 45*
O=S1(=O)CCOC[C@H](Cc2ccccc2)N1Cc1ccc(Cl)cc1 | . | -1% | . | . | . | .
Cc1ccc(Nc2ccc3nonc3c2[N+](=O)[O-])cc1 | -8 | 2% | 3% | -6% | 8% | 30
O=C(Nc1sc2c(c1C(=O)O)CCCC2)c1cccc(Cl)c1 | 50* | 1% | -25% | -3% | -5% | 98*
Cc1ccc(S(=O)(=O)CCC(=O)Nc2nnc(-c3cccs3)o2)cc1 | . | -3% | . | . | -4% | .
COc1ccc(Cl)cc1NC(=O)C1CCN(c2ncnc3c2nc2n3CCCCC2)CC1 | . | -11% | . | . | -3% | .
SMILES | Cycloheximide cs | TbPYK inhibitor | Giardia FBPA inh | LmPK inhibitor | Sm TGR block | Shiga toxin inh
COc1ccc(N2CCN(C(=O)c3cn(C4CCCCC4)c(=O)c4c3c3ccccc3n4C)CC2)cc1 | . | 0% | . | . | 0% | .
CCOC(=O)N1CCC(NC(=O)Cn2ncc3c4ccccc4n(C)c3c2=O)CC1 | 22* | -13% | 1% | 0% | -8% | 34*
Cc1ccnc(NC(=O)CCS(=O)(=O)c2ccccc2)c1 | 18* | -1% | 3% | -1% | -17% | 36
O=C(c1cc(COc2ccc(F)cc2Cl)on1)N1CCSCC1 | 62* | 2% | 1% | -1% | 19% | 67*
c1csc(CNc2ncncc2-c2ccc3c(c2)OCO3)c1 | . | . | -4% | . | . | .
CCCCOc1ccc(/C=C2/Sc3ccccc3C2=O)cc1 | 8 | 1% | 3% | -19% | 0% | 24
CC1CCN(C(=O)CCNS(=O)(=O)c2ccccc2)CC1 | 22* | -7% | 0% | 2% | 0% | 56*
Cc1ccc(N=CC=C2OC(C)(C)C(C)(C)O2)c(C)c1 | 10 | 18% | 5% | 1% | -11% | 34
COc1cc(/C=C(\C#N)C(=O)N2CCOCC2)ccc1OCc1ccccc1 | 3 | -3% | 0% | 8% | 3% | 40
CC(C)OC(=O)CC(=O)CSc1nc2c(cc1C#N)CCCC2 | 37* | 1% | 1% | -5% | -17% | 82*
CCN(CC)C(=O)Cn1c(=O)cc(C)c2c(C)nn(C)c21 | . | -11% | . | . | 2% | .
O=C(CCc1ccccc1)NC(=S)Nc1ccccc1Br | 13 | -2% | -11% | 3% | ? | 52*
O=S1(=O)c2cccc3cccc(c23)N1CCBr | -3 | -11% | 2% | -6% | -31% | -13
Nc1ncnc(Sc2ccc(Cl)cc2)c1[N+](=O)[O-] | -5 | -14% | 6% | 2% | ? | -4
S=C(Nc1ccccc1)Nc1ccc(Br)cc1 | 15* | -1% | -3% | 6% | ? | 31
CCOC(=O)C1CCN(Cc2ccc(O)c(OC)c2)CC1 | -1 | . | 16% | -1% | 56µM* | 13
CC(C)Cn1c(-c2csc3c2CCCC3)n[nH]c1=S | 8 | ? | -1% | 10µM* | 14% | 13
COCCn1c(SCC(=O)N(C)c2ccccc2)nc2c([nH]c3ccccc32)c1=O | 4 | 5% | 2% | 3% | 6% | -2
Cc1ccc(CSCC(=O)NCc2ccc(F)cc2)cc1 | 16 | 1% | 1% | 2% | -7% | -1
CC(=NCCc1ccccc1)C1=C(O)CSC1=O | 28* | -11% | 4% | -5% | -12% | 14
COc1cc(-c2c(C#N)c(N)nc3[nH]c(=S)[nH]c(=O)c23)ccc1O | -4 | -1% | ? | -5% | 65% | -5
Cc1ccc(NC(=S)Nc2ccc3nc(-c4ccccn4)c(-c4ccccn4)nc3c2)cc1C | 16* | 1% | 1.3µM* | 2% | -29% | 40
COc1ccc(CNC(=O)C2CCN(c3nnc(-n4cccc4CNc4ccc(C)cc4)s3)CC2)c(OC)c1 | . | 6% | . | . | -5% | .
CCC(C(=O)OC)n1cnc2c(nnn2-c2cccc(OC)c2)c1=O (centres undefined) | 16* | -8% | 0% | 5% | -11% | 38
O=C(CSCc1ccccc1Cl)Nc1ccc2c(c1)OCCO2 | 58* | -1% | -2% | -4% | 13% | 95*

Screens as filed in PubChem BioAssay.
